In PubChem BioAssay (NCI):
This is part of a sample that, as a whole, favours compounds with a hit. Of some 83,000 tested, about 20% had one in any assay.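 Note: values are percent growth. 100 is the growth of untreated cells, values between 100 and 0 indicate rising inhibition; between -100 and 0 indicates cell death.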 Values without a mark were called inactive. The source made the active and inactive calls. The calls were made as follows: active = growth percent below 10; inactive = the rest.

Legend:
Assay in all cases: NCI-60 one-dose screen, 48 h (100 = growth as untreated, 0 = no growth, -100 = all killed)
HCT-15 colon = conditions: 10 µM unless noted
HT29 colon = conditions: 10 µM unless noted
SNB-75 CNS = conditions: 10 µM unless noted
SNB-19 CNS = conditions: 10 µM unless noted
PC-3 prostate = conditions: 10 µM unless noted
SK-MEL-5 melanoma = conditions: 10 µM unless noted
UACC-62 melanoma = conditions: 10 µM unless noted
SK-MEL-28 melanoma = conditions: 10 µM unless noted
SK-MEL-2 melanoma = conditions: 10 µM unless noted
EKVX NSCLC = conditions: 10 µM unless noted
SN12C renal = conditions: 10 µM unless noted
UO-31 renal = conditions: 10 µM unless noted
TK-10 renal = conditions: 10 µM unless noted
ACHN renal = conditions: 10 µM unless noted
CAKI-1 renal = conditions: 10 µM unless noted
A498 renal = conditions: 10 µM unless noted
CCRF-CEM leukemia = conditions: 10 µM unless noted
MOLT-4 leukemia = conditions: 10 µM unless noted
LOX IMVI melanoma = conditions: 10 µM
U251 CNS = conditions: 10 µM unless noted

| SMILES | growth (HCT-15 colon) | growth (HT29 colon) | growth (SNB-75 CNS) | growth (SNB-19 CNS) | growth (PC-3 prostate) | growth (SK-MEL-5 melanoma) | growth (UACC-62 melanoma) | growth (SK-MEL-28 melanoma) | growth (SK-MEL-2 melanoma) | growth (EKVX NSCLC) | growth (SN12C renal) | growth (UO-31 renal) | growth (TK-10 renal) | growth (ACHN renal) | growth (CAKI-1 renal) | growth (A498 renal) | growth (CCRF-CEM leukemia) | growth (MOLT-4 leukemia) | growth (LOX IMVI melanoma) | growth (U251 CNS) |
| --- | --- | --- | --- | --- | --- | --- | --- | --- | --- | --- | --- | --- | --- | --- | --- | --- | --- | --- | --- | --- |
| N#Cc1c(-c2ccccc2Cl)cc(-c2ccc3ccccc3c2)[nH]c1=O | 63.2% | 108% | -37.1% (active) | 17% | 60.6% | 79.4% | 52.7% | 67.9% | 95.4% | 41.1% | 0.758% (active) | 0.793% (active) | -0.132% (active) | 9.07% (active) | 25.1% | -29.6% (active) | 56.8% | 56.1% |  |  |
| O=C(c1ccccc1)c1ccc2nc(-c3ccc(F)cc3)[nH]c2c1 | 23.4% | 63.6% | 82% | 75.2% | 56.4% | 60.2% | 43.2% | 63.3% | 62.4% | 80.9% | 30.5% | 91.1% | 104% | 57.1% | 40.9% | 90.7% | 15.7% | 27.6% | 14.3% |  |
| N#Cc1c(-c2cccnc2)cc(-c2ccc3ccccc3c2)[nH]c1=O | 80.7% | 111% | 14.4% | 66.1% |  |  | 93.8% | 104% | 110% | 87.1% | 74.3% | 79% | 109% | 90.2% | 89.7% | 111% | 82% |  |  | 77.7% |
| O=C(O)Cn1c(O)c(/C=C2/C=c3cc4c(cc3=NC2=O)OCCO4)sc1=S | 98.5% | 119% | 101% | 97.9% | 106% | 107% | 94.8% | 116% | 117% | 101% | 97.5% | 89.9% | 110% | 119% | 99.3% | 118% | 97.3% | 105% | 93.6% |  |
| C#CCOc1cc(N(CC)CC)ccc1C(C(=O)NC(C)(C)C)N(C(=O)C1CCc2cc(F)ccc2O1)c1ccccc1Br (stereo unspecified) | 50.2% | 51.1% | 97.5% | 56.5% |  | 56.8% | 40.8% | 64.8% | 3.66% (active) | 60.4% | 56.3% | 43.4% |  | 42.1% |  | 80.9% | 57.5% | 14.4% | 31.7% |  |
| COc1ccc(C(=O)/C=C/c2ccccc2Br)cc1S(N)(=O)=O | -91.5% (active) | -17.2% (active) | 34.1% | 1.44% (active) |  |  | 34.4% | -27.7% (active) | 81.2% | -80.2% (active) | -25.6% (active) | -65.2% (active) | 3.43% (active) | -97% (active) | 11.8% | 93.3% | 6.96% (active) |  | -89.9% (active) | -95.6% (active) |
| O=C(/C=C/Nc1ccc(Cl)cc1)c1ccc2c(c1)Nc1ccccc1S2 | 67.1% | 28.7% | -24.4% (active) | 9.53% (active) | 29.8% | 71.3% | 32% | 65.9% | 55.1% | 55.8% | 61.8% | 36.1% | 72% | 30.7% | 38.3% | 108% | 81.1% | 66.2% |  |  |
| Cc1cc(C)cc(C(=O)Nc2cccc(-c3cn(-c4ccc(S(N)(=O)=O)cc4)nn3)c2)c1 | 79% | 80.4% | -7.62% (active) | -27.9% (active) | 83% | 24.4% | 12.2% | 62.4% | 12.8% | 55.7% | 32.6% |  | -9.72% (active) | 22.5% | 59.7% | -13.4% (active) | 30.4% |  |  |  |
| C=C1CC[C@@H]2[C@]3(C)COC(c4cn[nH]c4-c4ccc(C)cc4)O[C@@H]3CC[C@@]2(C)[C@@H]1C/C=C1/C(=O)OCC1O (stereo partly specified) | -72.9% (active) | -6.69% (active) | 87.8% | 37.7% | 37.6% | -63.9% (active) | -31.3% (active) | 6.8% (active) | 51.4% | 12.9% | 7.06% (active) | 4.54% (active) | 49% | -53.5% (active) | 50.3% | 133% | -17.8% (active) | 13.9% |  |  |
| COc1cccc(COc2ccc(NC(=O)Nc3ccc(Cl)c(C(F)(F)F)c3)cc2)c1 | 11.8% | 43.5% | 32.1% | 24.6% | 16.3% | -77% (active) | 38% | 69.6% | 51.5% | 35.2% | 33% | 7.91% (active) | 45.1% | 11.2% | 24.2% | 35.3% | 34.1% | 28.1% |  |  |
| O=C(CSc1nc2ccccc2c(=O)[nH]1)NCCN1CCCCC1 | 97.5% | 108% | 79.1% | 94.6% | 91.2% | 100% | 90.7% | 98.7% | 92.5% | 93.7% | 96.4% | 78.6% | 94.9% | 103% | 82.4% | 105% | 98.5% | 103% | 98.3% |  |
| O=C(NNc1nc2cc(F)ccc2n2c(C(=O)N3CCN(C4CC4)CC3)ccc12)c1ncccn1 | 10.5% | 39% | 73.3% | 30.7% |  |  | 9.28% (active) | 30.8% | 57% | 22.8% | 27% |  | 30.2% | 12.2% | 17.7% | 75.9% | 13.4% |  | 13.7% | 16.8% |
| CCCCc1c(Nn2cnnn2)no[n+]1[O-] | 32.8% | 59.5% | 48.9% | 72.3% | 58.1% | 80.6% | 52.4% | 73% | 80.1% | 54.2% | 42.4% | 28.4% | 96.5% | 54.9% | 39.5% | 79.2% | 31.6% | 23% |  |  |
| C=C1CCC2C3(C)COC(c4cc(F)cc(F)c4)OC3CCC2(C)C1CC(O)C1=CCOC1=O (stereo unspecified) | 7.8% (active) | 27.2% | 38.1% | 88.6% |  | 77.8% | 68.8% | 46.7% | 57.2% | 83.3% | 48.1% | 49.6% | 110% | 67.8% |  | 120% | 16.8% | 33.7% |  | 69.1% |
| C=C1CC[C@@H]2[C@]3(C)COC(c4cn[nH]c4-c4ccc(OC)cc4)O[C@@H]3CC[C@@]2(C)[C@@H]1C/C=C1/C(=O)OCC1O (stereo partly specified) | -35.3% (active) | -26.3% (active) | -16.5% (active) | 18.5% |  | -94.3% (active) | -75.2% (active) | -52.2% (active) | -42.2% (active) | -59.8% (active) | -14.3% (active) | -44.2% (active) | 5.62% (active) | 3.82% (active) | -23.4% (active) | 50.2% | 0.599% (active) | 8.3% (active) |  |  |
| Cc1cc2nc3c([nH]c2cc1C)c1ccc(=O)cc1n3CCN(C)C | 19.3% | 23.4% | 63.2% | 38.2% |  | 41.5% | 65.8% | 51.4% | 73.4% | 76.7% | 37.7% | 12.5% | 105% |  | 19.9% | 111% |  | 5.98% (active) |  | 40% |
| CC(=O)Nc1cccc(Nc2nccc(N[C@@H](C)c3ccccc3)n2)c1 | 7.75% (active) | 2.53% (active) | 7.86% (active) | 25.6% | 30.5% | -31% (active) | 20.6% | 49.4% | 41.5% | 16.6% | 15.4% | 25.9% | 29.1% | 12.7% | 29% | 68% | 24.9% | 20.5% |  |  |
